# Test results reported in the supplement of paper PMC7411054.
# Structures can show the parent of a compound that is named as a salt. Values without a mark were called inactive.
# System: WPMY1-TP53BP1-CLTA
# Test: phenotypically active (imaging signature differs from DMSO and reproducible) at any of 0.3-9 uM (binary (1 = active, 0 = inactive)); higher = active
# Details: treatment time: 24 h
# Procedure, shortened: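 Cells from fifteen gene-edited reporter lines (A549, HepG2 and WPMY1) were treated for 24 h at 0.3, 1, 3 or 9 µM and imaged live, four wells per condition. Features were normalised per well to solvent control wells. A condition deviated if ≥3 of 4 wells passed the 95th percentile of control Euclidean distances and was reproducible if its median replicate Pearson correlation beat the 95th percentile of non-replicates; phenotypic activity needed both.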
row,SMILES,phenotypically active
1,CC[C@H]1CN2CC[C@H]1C[C@@H]2[C@@H](O)c1ccnc2ccc(OC)cc12 [Hydroquinidine HCl],0
2,COc1cc2c(c(OC)c1OC)-c1ccc(O)c(=O)cc1[C@@H](N)CC2 [Trimethylcolchicinic acid],0
3,C[C@@]1(CO)[C@H](O)CC[C@@]2(C)[C@H]1CC[C@H]1C[C@@H]3C[C@@]12CC[C@]3(O)CO [Aphidicolin],1 (active)
4,COC(=O)[C@@]1(O)C[C@H]2O[C@]1(C)n1c3ccccc3c3c4c(c5c6ccccc6n2c5c31)C(=O)NC4,1 (active)
5,COc1ccc(N(C(=O)Oc2c(C)cccc2C)c2ccnc(Nc3ccc(N4CCN(C)CC4)cc3)n2)c(OC)c1,1 (active)
6,COc1ccc2c(c[n+](C)c3c4cc5c(cc4ccc23)OCO5)c1OC [Chelerythrine chloride],1 (active)
7,CC[C@@H]1C=CC=CC[C@H](C)[C@@H](O)[C@](C)(O)C(=O)[C@H](C)[C@@H](O)[C@H](C)C(=O)[C@H](C)[C@@H](O)[C@H](C)C=CC(=O)O[C@H]2[C@@H](C)[C@@H](CC1)O[C@@]1(CC[C@@H](C)[C@@H](C[C@H](C)O)O1)[C@@H]2C [Oligomycin A],0
8,CC(C)[C@@]1(NC(=O)[C@@H]2C[C@@H]3c4cccc5[nH]cc(c45)C[C@H]3N(C)C2)O[C@@]2(O)[C@@H]3CCCN3C(=O)[C@H](Cc3ccccc3)N2C1=O [Dihydroergocristine mesylate],1 (active)
9,O=c1[nH]c2ccccc2n1C1CCN(CCCC(c2ccc(F)cc2)c2ccc(F)cc2)CC1 [pimozide],0
10,C[C@]12CC[C@H]3[C@@H](CC[C@]4(O)C[C@@H](O)CC[C@]34C=O)[C@@]1(O)CC[C@@H]2C1=CC(=O)OC1 [Strophanthidin],1 (active)
11,CN1CCC2=C[C@H](O)[C@H]3OC(=O)c4cc5c(cc4[C@H]3[C@@H]21)OCO5 [Hippeastrine hydrobromide],0
12,C=C1[C@@H](O)C2C=CC[C@H](C)C(=O)[C@](C)(O)C=C[C@@H](OC(C)=O)[C@]23C(=O)N[C@H](Cc2ccccc2)[C@@H]3[C@@H]1C (stereo partly specified) [Cytochalasin D],1 (active)
13,COc1ccc(C[C@H]2NC[C@H](O)[C@H]2OC(C)=O)cc1 [Anisomycin],1 (active)
14,C[C@@H]1CC[C@H]2[C@@H](C)C(=O)O[C@@H]3O[C@@]4(C)CC[C@@H]1[C@]32OO4 [Artemisinin],1 (active)
15,O=C1NC(=O)c2c1c1c3ccccc3n3c1c1c2c2ccccc2n1C1CCC3O1,1 (active)
16,Cc1sc2c(c1C)C(c1ccc(Cl)cc1)=N[C@@H](CC(=O)OC(C)(C)C)c1nnc(C)n1-2,1 (active)
17,CN1C[C@H](C(=O)N[C@]2(C)O[C@@]3(O)[C@@H]4CCCN4C(=O)[C@H](Cc4ccccc4)N3C2=O)C[C@@H]2c3cccc4[nH]cc(c34)C[C@H]21.CN1C[C@H](C(=O)N[C@]2(C)O[C@@]3(O)[C@@H]4CCCN4C(=O)[C@H](Cc4ccccc4)N3C2=O)C[C@@H]2c3cccc4[nH]cc(c34)C[C@H]21 [dihydroergotamine],1 (active)
18,C[C@@]12C(=O)OC(=O)[C@]1(C)[C@H]1CC[C@@H]2O1 [Cantharidin],1 (active)

row,SMILES,phenotypically active
1,COc1cc2c(c(OC)c1OC)-c1ccc(OC)c(=O)cc1[C@@H](NC(C)=O)CC2 [colchicine],1 (active)
2,CC(C)(O)[C@H]1O[C@H]2CC[C@@]3(C)[C@@](O)(CC[C@H]4Cc5c([nH]c6ccccc56)[C@@]43C)C2=CC1=O [paxilline],1 (active)
3,N#CC(C#N)=NNc1cccc(Cl)c1,1 (active)
4,Cc1c(C(=O)Nc2cccc(C(F)(F)F)c2)cc(-c2ccccc2)n1CCCN1CCOCC1,0
5,CCN1CCN(C(=O)Cc2ccc(Nc3ncc(F)c(Nc4ccc(C(=O)Nc5ccccc5Cl)cc4)n3)cc2)CC1,1 (active)
6,CC(C)(C)c1cc(C=C(C#N)C#N)cc(Br)c1O,0
7,O=C(NCCN1CCC2(CC1)C(=O)NCN2c1cccc(F)c1)c1ccc(F)c(F)c1 [ML 298 hydrochloride],0
8,CC(C)(N)Cc1ccccc1 [phentermine],0
9,CCn1cnc2c(Nc3cccc(Cl)c3)nc(N[C@H]3CCCC[C@H]3N)nc21,1 (active)
10,O=C(Nc1ccncc1)C(=O)c1cn(Cc2ccc(Cl)cc2)c2ccccc12 [Indibulin],1 (active)
11,CC[C@@H](C(=O)[C@@H](C)[C@@H](O)[C@H](C)[C@@H]1O[C@@H]([C@@H](CC)C(=O)O)CC[C@@H]1C)[C@H]1O[C@]2(C=C[C@@H](O)[C@]3(CC[C@@](C)([C@H]4CC[C@](O)(CC)[C@H](C)O4)O3)O2)[C@H](C)C[C@@H]1C [Salinomycin Sodium],1 (active)
12,CC[C@@H](CO)NC(=O)[C@@H]1C=C2c3cccc4c3c(cn4C)C[C@H]2N(C)C1 [methysergide],0
13,CN1C[C@H](C(=O)N[C@]2(C)O[C@@]3(O)[C@@H]4CCCN4C(=O)[C@H](Cc4ccccc4)N3C2=O)C=C2c3cccc4[nH]cc(c34)C[C@H]21 [ergotamine],1 (active)
14,C[C@H](CCC(=O)O)C[C@H](C)C[C@H](C)C(=O)/C=C(\O)[C@H](C)C[C@H](C)C/C=C/[C@@H](C)[C@@H](O)[C@@H](C)[C@@H](O)C[C@@H]1CC[C@@](C)([C@H]2CC[C@@](C)([C@@H](C)O)O2)O1 [Ionomycin free acid],1 (active)
15,N#CC(C#N)=NNc1ccc(OC(F)(F)F)cc1,1 (active)
16,COC1=CC(C)=C[C@@H](C)[C@@H](O)[C@@H](C)CC(C)=CC=C[C@H](OC)[C@@H]([C@@H](C)[C@@H](O)[C@H](C)[C@@]2(O)C[C@@H](O)[C@H](C)[C@@H](C(C)C)O2)OC1=O [Bafilomycin A1],1 (active)
17,COc1cc([C@@H]2c3cc4c(cc3[C@H](O)[C@H]3COC(=O)[C@H]23)OCO4)cc(OC)c1OC [Podophyllotoxin],1 (active)
18,CC[C@]12C=CCN3CC[C@]4(C(=C(C(=O)OC)C1)Nc1ccccc14)[C@@H]32 [Tabersonine dichlorhydrate],1 (active)
